Test results published in PubChem BioAssay (NCATS).
Values joined by “and” are separate entries in the source; they are usually repeats but may differ in a detail not shown here. Identical values can stand only once. Records with an inconclusive call do not appear. A call without a number means that no potency is given here. Values without a mark were called inactive. Active and inactive are the calls of the source. The call rests on the fitted dose curve; in most records, active means well fitted cell-killing curve with a large enough effect; inconclusive means small, poorly fitted or top-dose-only effect; inactive means no such curve, though single readings can be large or run the other way.

Experiment: qHTS of pediatric cancer cell lines to identify multiple opportunities for drug repurposing: Primary screen for SJ-GBM2 cells (AID 1347091)
Conditions: SJ-GBM2 viability, CellTiter-Glo luminescence, 48 h; series mostly up to 46 µM; activity change, negative = cytotoxic: at the top concentration
Description: Drug repurposing or repositioning has been offered as a strategy for drug development in oncology programs. This approach has special potential for childhood cancers and other rare or orphan diseases, where the expected return on new drug development has been a disincentive to pharmaceuticals.
In this project we exploit the poly-pharmacology of drugs to discover new indications via phenotypic screening of a panel of 19 well-characterized cell lines derived from solid tumors seen in children and adolescents. The goal is to identify approved drugs with previously unrecognized anticancer properties that has the potential to reveal new mechanisms and biological processes involved in carcinogenesis or drug resistance. We employed a titration-based paradigm (quantitative high-throughput screening or qHTS), where all compounds were tested at multiple concentrations for their effect on cell viability. Concentration-response curves (CRCs) were derived directly from the primary screen, and both potency and efficacy values were used to identify compounds with robust bioactivity profiles. We screened the NIH Chemical Genomics Center (NCGC) Pharmaceutical Collection (NPC) and Mechanism Interrogation Plate (MIPE) small molecule collections of approved and investigational compounds against these cell lines; and measured metabolically active cells after 48 hours of compound treatment as a proxy for cell viability.
Assay Submitter: Nathalia J. Martinez, National Center for Advancing Translational Sciences, National Institutes of Health, Rockville, MD, USA; email: natalia.martinez@nih.gov
[1] Shen, M et al. Quantitative high-throughput phenotypic screening of pediatric cancer cell lines identifies multiple opportunities for drug repurposing. Oncotarget 2017 Dec 19;9(4):4758-4772. PMID 29435139.
The cells were obtained from University of North Carolina (UNC), Pediatric Preclinical Testing Program (PPT), and Coriell Institute (CI).
qHTS cell viability assay:
Cells were assayed in growth media at a density of 500-1,000 cells/well. Five microliters of cells were dispensed into 1,536-well, white, solid-bottom, TC-treated plates (Greiner Bio One) using a multidrop dispenser and incubated at 37 degrees C, 5% CO2, under a humidified atmosphere for 5 hours. Twenty-three nanoliters of compounds and controls (neutral control DMSO or positive control bortezomib at final concentration of 2.3 µM) were subsequently transferred by Kalypsys pintool. For primary screens, the MIPE collection was tested at 11-point dilutions (final concentrations range from 0.78 nM to 46 µM) and the NPC collection at 8-point dilutions (final concentrations range from 0.59 nM to 46 µM). Compounds tested in follow-up screens were assayed at 11-point dilutions. Cells were incubated for 48 hours, followed by addition of 3 uL of CellTiter-Glo (Promega). After a 15 min incubation at room temperature, samples were analyzed for luminescence intensity using a ViewLux High-throughput CCD imager equipped with clear filters.
Potency means the concentration at half of the fitted maximal effect.

Row | SMILES | activity change, negative = cytotoxic | Potency
1 | S=P(N1CC1)(N1CC1)N1CC1 | 14.5% [at 92.7 µM] | 
2 | Nc1ccc(S(=O)(=O)Nc2ccccn2)cc1 |  | inactive
3 | C[C@]12C=CC(=O)C=C1CC[C@@H]1[C@@H]2C(=O)C[C@@]2(C)[C@H]1CC[C@]2(O)C(=O)CO |  | inactive
4 | CCCc1cc(C(N)=S)ccn1 |  | inactive
5 | CNC1CCCN(c2c(F)cc3c(=O)c(C(=O)O)cn(C4CC4)c3c2OC)C1 (stereo not given) |  | inactive
6 | CN(C)CCc1c[nH]c2ccc(C[C@H]3COC(=O)N3)cc12 | 26.1% | 
7 | Cn1c(=O)c2c(ncn2CC(O)CO)n(C)c1=O (stereo not given) |  | inactive
8 | Cc1nnc(C(=O)NC(C)(C)c2nc(C(=O)NCc3ccc(F)cc3)c(O)c(=O)n2C)o1 |  | inactive
9 | CCc1cc(C(N)=S)ccn1 |  | inactive
10 | CCn1cc(C(=O)O)c(=O)c2cc(F)c(N3CCN(C)CC3)cc21 |  | inactive
11 | NC(=O)c1cccc(N)c1 | 22.5% | 
12 | CCOC(=O)[C@H](CCc1ccccc1)N[C@H]1CCc2ccccc2N(CC(=O)O)C1=O |  | 23.5 µM (active)
13 | CCN1CCCC1CNC(=O)c1cc(S(N)(=O)=O)ccc1OC (stereo not given) | 23.1% | 
14 | CC[C@H](NC(C)C)[C@H](O)c1ccc(O)c2[nH]c(=O)ccc12 |  | inactive
15 | O=C(O)c1cc(=O)[nH]c(=O)[nH]1 |  | inactive
16 | COc1ncnc(NS(=O)(=O)c2ccc(N)cc2)c1OC |  | inactive
17 | O=S(=O)(O)CCS |  | inactive
18 | CC(C)(C#N)c1cc(Cn2cncn2)cc(C(C)(C)C#N)c1 |  | inactive
19 | COc1nc(N)nc2c1ncn2[C@@H]1O[C@H](CO)[C@@H](O)[C@@H]1O |  | inactive
20 | CC1=C(C(=O)O)N2C(=O)[C@@H](NC(=O)C(N)c3ccccc3)[C@H]2SC1 (stereo not given in full) | 16.2% | 

Row | SMILES | activity change, negative = cytotoxic | Potency
21 | CCN[C@H]1C[C@H](C)S(=O)(=O)c2sc(S(N)(=O)=O)cc21 |  | inactive
22 | CO[C@@]12[C@H](COC(N)=O)C3=C(C(=O)C(C)=C(N)C3=O)N1C[C@@H]1N[C@@H]12 |  | 14.8 µM (active)
23 | CC1=NN(c2ccccc2)C(=O)C1 |  | inactive
24 | Nc1nc(F)nc2c1ncn2[C@@H]1O[C@H](CO)[C@@H](O)[C@@H]1O |  | 0.935 µM (active)
25 | CC(C)NCC(O)c1ccc(NS(C)(=O)=O)cc1 (stereo not given) | 55.4% | 
26 | Nc1[nH]c(=O)ncc1F |  | inactive
27 | CCc1c2c(nc3ccc(OC(=O)N4CCC(N5CCCCC5)CC4)cc13)-c1cc3c(c(=O)n1C2)COC(=O)[C@]3(O)CC |  | 1.19 µM (active) and 590 nM (active)
28 | CN1CCN(c2c(F)cc3c(=O)c(C(=O)O)cn4c3c2OCN4C)CC1 |  | inactive
29 | CN(C)CCc1c[nH]c2ccc(CS(=O)(=O)N3CCCC3)cc12 |  | inactive
30 | NC(N)=NC(N)=NCCc1ccccc1 |  | inactive
31 | COC(=O)Nc1nc2ccc(C(=O)c3ccccc3)cc2[nH]1 |  | 0.376 µM (active)
32 | CC(C)OC(=O)C(C(=O)OC(C)C)=C1SC=CS1 | -3.15% | 
33 | O=C(O)c1cn(C2CC2)c2cc(N3CCNCC3)c(F)cc2c1=O |  | inactive
34 | CN1CCCC(n2nc(Cc3ccc(Cl)cc3)c3ccccc3c2=O)CC1 (stereo not given) |  | 1.32 µM (active)
35 | CN(Cc1cc(Br)cc(Br)c1N)C1CCCCC1 |  | inactive
36 | C[C@@H](NCCCc1cccc(C(F)(F)F)c1)c1cccc2ccccc12 | 18.2% | 
37 | CC(C)(Sc1cc(C(C)(C)C)c(O)c(C(C)(C)C)c1)Sc1cc(C(C)(C)C)c(O)c(C(C)(C)C)c1 |  | inactive
38 | CCN(CC)CCn1c(=O)c(Cc2ccc(OC)cc2)nc2ccccc21 | 16.1% | 
39 | CCn1cc(C(=O)O)c(=O)c2cc(F)c(N3CCNCC3)nc21 |  | inactive
40 | Cc1noc(NS(=O)(=O)c2ccc(N)cc2)c1C |  | inactive
